# In PubChem BioAssay (NCI):
# “And” between values parts separate entries of the source, which are not always exact repeats. Equal values may be shown once. About 83,000 compounds went through this panel and 20% of them were active in at least one assay; those are over-represented in the sample as a whole.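 Single-dose data. Exposure time 48 hours. Values below 10 considered active.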 Values without a mark were called inactive.
# System: TK-10 renal
# Experiment: NCI-60 one-dose screen, 48 h (100 = growth as untreated, 0 = no growth, -100 = all killed)
# Conditions: 10 µM unless noted
# Experimental: Growth inhibition of the TK-10 human tumor cell line is measured as a screen for anti-cancer activity. Cells are grown in 96 well plates and exposed to the test compound for 48 hours. Compounds are tested at a single concentration, which is 10^-5 M for most compounds. The reported endpoint is percent growth (GI% or GIPRCNT), where numbers from 0 - 100% represent growth inhibition, and numbers from -100% - 0 represent cell death. For example, a value of 40 represents 60% growth inhibition. A value of 0 means no net growth occurred over the course of the experiment. A value of -40 indicates 40% of cells at the beginning of the experiment died by the end of the experiment. A value of -100 means all cells are dead at the end of the experiment.
# NCI-60 Human Tumor Cell Lines Screen was performed using the standard one-dose NCI protocol, which is described in more detail at https://dtp.cancer.gov/discovery_development/nci-60/default.htm.
# Compounds with GIPRCNT values below 10 were considered active. Activity score was based on GIPRCNT using the following formula: […]
# Score is 0 for GIPRCNT values of 100 or above, 50 for GIPRCNT values of 0, and 100 for GIPRCNT values of -100.
row,Compound,growth
1,Cc1ccc(C(=O)c2ccc(C)cc2)cc1,101% and 96.5%
2,N#CC1c2ccccc2C=CN1C(=O)c1ccccc1 (stereo not given),109% and 115%
3,CCc1ccc(OC(=O)CCl)cc1,101%
4,COc1ccc(/C=N/NC(N)=S)cc1,104%
5,Cc1c(Cl)c(C)c(Cc2c(C)c(Cl)c(C)c(Cl)c2O)c(O)c1Cl,25.1%
6,O=[N+]([O-])c1ccc(N2CCN=N2)cc1,85.5%
7,CC(CN(C)C)CN1c2ccccc2Sc2ccccc21 (stereo not given),82.6% and 76.6% and 81.6%
8,CCNCc1ccccc1,100%
9,O=C(O)c1ccc2c3ccc(C(=O)O)c4c(C(=O)O)ccc(c5ccc(C(=O)O)c1c25)c43,117%
10,O=C(O)C1CSCN1 (stereo not given),103% and 109%
11,CCCC(=O)Oc1ccc2ccccc2c1,103%
12,O=C1c2ccccc2C(c2ccccc2)C1c1ccccc1 (stereo not given),124%
13,CCNC1=CC(=O)c2ncccc2C1=O,83.6%
14,CC(=O)Oc1cc(C)c(OC(C)=O)c(C)c1C,124%
15,COc1ccc(S(=O)(=O)c2ccc(F)cc2)cc1,95.4%
16,O=C(O)c1cccc(Br)c1,108% and 93.6%
17,Cc1onc(-c2c(F)cccc2Cl)c1-c1ncc(-c2ccc(Cl)cc2)o1,84% and 53.8%
18,Cc1ccc(NC(=S)N/C=C(\c2ccccc2)S(=O)Cc2ccccc2)c(C)c1 (stereo not given),109%
19,COc1ccc(-n2[nH]c3c(cnc4ccccc43)c2=O)cc1,90% and 93.4%
20,COc1ccc2oc3c(ccc[n+]3C)c(=O)c2c1,97.6%

row,Compound,growth
1,Nc1nc(N)c2cc(S(=O)(=O)c3ccccc3)ccc2n1,59.6% and 63.8%
2,Oc1cccnc1CN1CCOCC1,110% and 109%
3,c1ccc2c[n+](Cc3ccc4ccccc4n3)ccc2c1,99.9%
4,Cc1c(Cl)cc(Cl)c(N)c1Cl,109%
5,CC(C)=NOC(C)C(=O)O (stereo not given),104%
6,O=C(O)Cc1cc(=O)[nH]n(-c2ccccc2)c1=O,102%
7,COc1ccccc1OCC(O)CO (stereo not given),98%
8,O=C1CCC(=O)N1CC1CC2CCC1C2 (stereo not given),94.4% and 83.7%
9,CC1=CC(=O)c2cccc(NC3=NCCO3)c21,98.3%
10,O=C(OCc1ccccc1)c1ccccc1,105% and 102%
11,NCCSSC/C=C\CSSCCN,107%
12,CCOC(=O)C(N)Cc1cc(I)c(O)c(I)c1 (stereo not given),120% and 107%
13,CCCCCc1cc[n+](CC(=O)c2ccccc2)cc1,120% and 101%
14,O=C(c1ccc(Cl)cc1)C1C(c2ccccc2)C1[N+](=O)[O-] (stereo not given),95.1%
15,O=C(O)COc1ccccc1F,109%
16,C(=N\OCCc1ccccc1)/c1ccccn1,93.3% and 89.5%
17,N#Cc1ccc(/C=C/C(=O)c2ccccc2)cc1,98.9% and 55.8%
18,CNc1ccc(Cl)cc1S(=O)(=O)c1ccccc1[N+](=O)[O-],99.7% and 95%
19,O=c1[nH]c(=O)n(C2OC(CO)C(O)C2O)cc1I (stereo not given),102% and 125%
20,Cc1nc2c(=O)[nH]c(=S)[nH]c2[nH]c1=O,106% and 119%
